Measurements published in PubChem BioAssay (Tox21).
Where “and” joins values, the source holds several entries; their conditions need not be identical. Identical values can stand only once. Results filed as inconclusive are left out. A call without a number means that no potency is given here. Unmarked numbers belong to inactive results. Calls of active or inactive are those of the source. Calls follow the shape of the dose curve; as a rule, active = well fitted cell-killing curve with a large enough effect in the repeat runs; inconclusive = weak or mixed curves, or effect the other way; inactive = flat fitted curve, though single readings scatter.

Columns and labels:
[1] = cAMP Responsive Elements (CRE) small molecule antagonists, cell-based qHTS assay: qHTS cell viability counter screen (AID 2060913); conditions: CRE-bla HEK293T viability, CellTiter-Glo luminescence, 5 h; series mostly up to 92.4 µM; also: nearly all actives have a fitted effect of over 40% in size
In short: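 Steps: cells plated and held 18 hrs at 37 C/5% CO2; compounds and NKH477 (0.25 uM final) added; 3 hrs incubation; reporter substrate read; CellTiter-Glo added to measure cytotoxicity by luminescence.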

[2] = cAMP Responsive Elements (CRE) small molecule agonists, cell-based qHTS assay: qHTS cell viability counter screen (AID 2060914); conditions: CRE-bla HEK293T viability, CellTiter-Glo luminescence, 5 h; series mostly up to 92.4 µM;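 also: viability read after 3 h of compound exposure; nearly all actives have a fitted effect of over 50% in size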
In short: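 HEK 293T CRE-bla; DMEM + 10% dialyzed FBS, 25 mM HEPES; 18 h pre-incubation; compound 3 h, 37 °C/5% CO2; CellTiter-Glo added after reporter read; luminescence after 30 min RT.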
Potency is read from the fitted curve at half-maximal effect.

Structure (SMILES)	Potency [1]	Potency [2]	viability change, negative = cytotoxic [1]	activity change, negative = cytotoxicity [2]
O=C(O)COc1ccccc1	inactive	inactive		
O=[N+]([O-])c1ccc(Oc2ccc(Cl)cc2Cl)cc1	inactive	inactive		
O=C(NC(=O)c1c(F)cccc1F)Nc1ccc(Oc2ccc(C(F)(F)F)cc2Cl)cc1F	inactive	inactive		
CCCCCCI	inactive	inactive		
C=CCC1([C@H](C)CCC)C(=O)NC(=O)NC1=O	inactive	inactive		
CCCCN(CCCC)SN(C)C(=O)Oc1cccc2c1OC(C)(C)C2	inactive	inactive		
Cc1ccccc1C(=O)Nc1cccc(OC(C)C)c1	inactive	inactive		
Clc1ccc(C(Cl)(Cl)Cl)cn1	inactive	inactive		
C=COCCCl	inactive	inactive		
[Cl][Sb]([Cl])[Cl]	inactive	inactive		
COC(=O)N(C(=O)N1CO[C@@]2(C(=O)OC)Cc3cc(Cl)ccc3C2=N1)c1ccc(OC(F)(F)F)cc1	inactive	inactive		
[CH3][Hg][Cl]	inactive	inactive		
ClC(Cl)(Cl)Cl	inactive	inactive		
C=CCc1cc(OC)c2c(c1)OCO2	inactive	inactive		
Nc1cnn(-c2ccccc2)c(=O)c1Cl	inactive	inactive		
BrCBr	inactive	inactive		
CCCn1cc[n+](C)c1	inactive	inactive		
CCCCCCCCCCBr	inactive	inactive		
O=C(NC(=O)c1c(F)cccc1F)Nc1cc(Cl)c(F)c(Cl)c1F	inactive	inactive		
O=C(O)c1cc(I)cc(I)c1I	inactive	inactive		
CN(C)P(=O)(N(C)C)N(C)C	inactive	inactive		
O=c1n(Cl)c(=O)n(Cl)c(=O)n1Cl	inactive	inactive		
Nc1ccc([N+](=O)[O-])cc1[N+](=O)[O-]	inactive	inactive		
C=C(Cl)CCl	inactive	inactive		
CN1COCN(Cc2cnc(Cl)s2)/C1=N\[N+](=O)[O-]	inactive	inactive		

Structure (SMILES)	Potency [1]	Potency [2]	viability change, negative = cytotoxic [1]	activity change, negative = cytotoxicity [2]
Oc1cc(Cl)ccc1Cl	inactive	inactive		
C[C@]12C=CC3=C4CCC(=O)C=C4CC[C@H]3[C@@H]1CC[C@@H]2O	inactive	inactive		
CCN(CC)CCO	inactive	inactive		
CCOP(=S)(OCC)SCCS(=O)(=O)CC	inactive	inactive		
COP(=O)(OC)O/C(C)=C/C(=O)N(C)C	inactive	inactive		
O=C1C2CC=CCC2C(=O)N1SC(Cl)(Cl)Cl (centres undefined)	inactive	inactive		
Nc1ccccc1Cl	inactive	inactive		
CC(C)(c1cc(Cl)c(O)c(Cl)c1)c1cc(Cl)c(O)c(Cl)c1	inactive	inactive		
C[C@H]1[C@@H]2Cc3ccc(O)cc3[C@@]1(C)CCN2C	inactive	inactive		
CCCCCCCCc1ccc(O)cc1	inactive	inactive		
C=CC=O	inactive	inactive		
O=C=NC1CCCCC1	inactive	inactive		
ClCc1ccccc1CCl	inactive	inactive		
CCOP(=S)(OCC)Oc1cnc2ccccc2n1	inactive	inactive		
O=C1OC(CCN2CCCCC2)OC1(c1ccccc1)c1ccccc1 (centres undefined)	inactive	inactive		
CCCCCCCCn1sccc1=O	54.6 µM (active) and 64.1 µM (active)	43.4 µM (active)		
CC(C)N1C(=O)c2ccccc2NS1(=O)=O	inactive	inactive		
CCCCCCCCCC(CC)c1ccc(S(=O)(=O)O)cc1 (centres undefined)	inactive	inactive		
CCOP(=O)(OCC)OP(=O)(OCC)OCC	inactive	inactive		
CC1=C(C(=O)O)N2C(=O)[C@@H](N)[C@H]2SC1			6.72% [at 18.9 µM]	16% [at 18.9 µM]
C=CCc1ccc(OC)cc1	inactive	inactive		
CSc1nnc(C(C)(C)C)c(=O)n1N	inactive	inactive		
C=CC(C)=O	inactive	inactive		
Nc1cccc(Cl)c1	inactive	inactive		
CCCCC/C=C\C/C=C\C/C=C\C/C=C\CCCC(=O)NCC(=O)O	inactive	inactive		

Structure (SMILES)	Potency [1]	Potency [2]	viability change, negative = cytotoxic [1]	activity change, negative = cytotoxicity [2]
Cc1cc(-c2ccc(N)c(C)c2)ccc1N	inactive	inactive		
O=C1C(Cl)=C(Cl)C(=O)C(Cl)=C1Cl	inactive	inactive		
CC[C@H](O)C(C[C@H](C)N(C)C)(c1ccccc1)c1ccccc1	inactive	inactive		
CCC(C)(C)C(=O)OC1=C(c2ccc(Cl)cc2Cl)C(=O)OC12CCCCC2	inactive	inactive		
C=C1C[C@@H]2[C@H](CC[C@]3(C)C(=O)CC[C@@H]23)[C@@]2(C)C=CC(=O)C=C12	inactive	inactive		
O=C(O)COc1nc(Cl)c(Cl)cc1Cl	inactive	inactive		
CCN(CC)CCOC(=O)C(C)(c1ccccc1)c1ccccc1	inactive	inactive		
[CH3][Sn]([Cl])([Cl])[Cl]	inactive	inactive		
COC[C@@H](NC(C)=O)C(=O)NCc1ccccc1	inactive	inactive		
Cn1c(-c2ccccc2)cc(-c2ccccc2)[n+]1C	inactive	inactive		
CC(C)NC(C)C	inactive	inactive		
CC(C)CCCCCCCOP(=O)(Oc1ccccc1)Oc1ccccc1	inactive	inactive		
CCCCc1ccccc1	inactive	inactive		
CCCCNC(=O)n1c(NC(=O)OC)nc2ccccc21	inactive	inactive		
Clc1ccc(C(OCCN2CCCCC2)c2ccccc2)cc1 (centres undefined)	inactive	inactive		
C[C@]12C/C(=C/O)C(=O)C[C@@H]1CC[C@@H]1[C@@H]2CC[C@@]2(C)[C@H]1CC[C@]2(C)O	inactive	inactive		
Nc1ccc([N+](=O)[O-])cc1N	inactive	inactive		
CCC[CH2][Sn]([CH2]CCC)([CH2]CCC)[O]C(=O)c1ccccc1	5.7 µM (active)	5.45 µM (active)		
CN(N=O)c1ccc([N+](=O)[O-])cc1	inactive	inactive		
O=C(Oc1ccc(Br)cc1)N1CCN2CCC1CC2	inactive	inactive		
O=C1NC(=O)C(=O)C(=O)N1	inactive	inactive		
CCc1ccccc1C	inactive	inactive		
CCCCc1c(C)nc(NCC)nc1OS(=O)(=O)N(C)C	inactive	inactive		
CNC(=O)Oc1cccc2c1OC(C)(C)O2	inactive	inactive		
O=c1[nH]c2ccccc2o1	inactive	inactive		

Structure (SMILES)	Potency [1]	Potency [2]	viability change, negative = cytotoxic [1]	activity change, negative = cytotoxicity [2]
OCC(O)CCl (centres undefined)	inactive	inactive		
CC(=O)c1cc2c(cc1C)C(C)(C)C(C)CC2(C)C (centres undefined)	inactive	inactive		
CCS(=O)(=O)c1cccnc1S(=O)(=O)NC(=O)Nc1nc(OC)cc(OC)n1	inactive	inactive		
O=NN1CCOCC1	inactive	inactive		
CCOC(=O)C(C)OC(=O)c1cc(Oc2ccc(C(F)(F)F)cc2Cl)ccc1[N+](=O)[O-] (centres undefined)	inactive	inactive		
CCCSC(=O)Cl	inactive	inactive		
O=C(Cc1ccccc1)OCc1ccccc1	inactive	inactive		
CON(C)C(=O)Nc1ccc(Cl)c(Cl)c1	inactive	inactive		
CCCCC(=O)Cl	inactive	inactive		
O=C(NCc1cccnc1)Nc1ccc([N+](=O)[O-])cc1	inactive	inactive		
BrC(Br)Br	inactive	inactive		
C=CC(=O)NCNC(=O)C=C	inactive	inactive		
N#Cc1c(Cl)cccc1Cl	inactive	inactive		
CCC[CH2][Sn]([CH2]CCC)([O]C(C)=O)[O]C(C)=O	inactive	inactive		
Nc1nc(N)nc(N)n1	inactive	inactive		
CCCCN(CCCC)C(=S)[S-].CCCCN(CCCC)C(=S)[S-].[Zn+2]	inactive	inactive		
CC(Cc1ccc(OCC(=O)O)cc1)NCC(O)c1csc(C(F)(F)F)n1 (centres undefined)	inactive	inactive		
c1cncc([C@@H]2CCCCN2)c1	inactive	inactive		
CC(C)=CC1C(C(=O)OCc2coc(Cc3ccccc3)c2)C1(C)C (centres undefined)	inactive	inactive		
CCCCC(CC)COC(=O)OOC(C)(C)C (centres undefined)	inactive	inactive		
CCCOC(=O)c1ccccc1C(=O)OCCC	inactive	inactive		
c1ccc2c(c1)Nc1ccccc1S2	inactive	inactive		
